Calls of active or inactive are those of the source.

The target of this test is Dihydroorotate dehydrogenase (quinone), mitochondrial (Plasmodium falciparum (isolate 3D7)) (UniProt Q08210). As to the kind of experiment: inhibition of P. falciparum DHODH – biochemical, C-terminal His tag, absorbance 600 nm, primary screen (AID 1175).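 Further: recombinant parasite enzyme with a five histidine tag at its C terminus; test concentration not given here.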 As to conditions: PfDHODH enzyme, DCIP absorbance 600 nm; higher = more signal, called active from +8 up or from −8 down.
Dihydroorotate dehydrogenase (quinone), mitochondrial (Plasmodium falciparum (isolate 3D7)), sequence (Q08210 whole entry, looked up): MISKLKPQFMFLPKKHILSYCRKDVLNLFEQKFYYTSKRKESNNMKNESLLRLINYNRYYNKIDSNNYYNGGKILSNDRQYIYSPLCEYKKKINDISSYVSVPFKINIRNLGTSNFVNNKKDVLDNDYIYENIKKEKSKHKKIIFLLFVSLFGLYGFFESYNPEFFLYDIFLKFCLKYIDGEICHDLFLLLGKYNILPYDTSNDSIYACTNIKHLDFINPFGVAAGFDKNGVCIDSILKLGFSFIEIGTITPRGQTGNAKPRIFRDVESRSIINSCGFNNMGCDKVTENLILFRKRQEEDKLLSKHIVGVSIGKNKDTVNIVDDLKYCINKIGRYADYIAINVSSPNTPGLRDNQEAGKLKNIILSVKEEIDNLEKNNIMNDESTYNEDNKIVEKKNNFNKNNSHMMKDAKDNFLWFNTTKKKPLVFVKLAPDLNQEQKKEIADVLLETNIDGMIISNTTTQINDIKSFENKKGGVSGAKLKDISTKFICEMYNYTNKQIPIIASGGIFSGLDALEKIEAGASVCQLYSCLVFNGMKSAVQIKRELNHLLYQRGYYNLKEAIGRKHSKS
As for `CC(C)(C)N1CC=CC23O[C@@H]4/C=C\CCCOC(=O)C4[C@H]2C(=O)N(CCCCCO)[C@@H]3C1=O` (stereo partly drawn), the composite z-score is -0.22 (inactive). Then `COCCCNC(=O)[C@@]1(CCS(=O)(=O)c2ccccc2)COC(c2ccc(OCCCO)cc2)=N1`, with -0.565 (inactive). For `O=C1NC(=O)C2C1C=CC(C(O)c1ccc(B(O)O)cc1)N2Nc1ccc(Cl)cc1Cl` (stereo not drawn), the composite z-score is -0.0575 (inactive). Then `CCOc1cc(C(O)C2C=CC3C(=O)N(c4ccccc4)C(=O)C3N2Nc2ccccc2F)ccc1O` (stereo not drawn), with 0.717 (inactive); and `O=C1OCCC=C[C@H]2OC34C=CCN(c5ccc6ccccc6c5)C(=O)[C@H]3N(CCO)C(=O)[C@@H]4C12` (stereo partly drawn), with -3.6 (inactive); and `CN(C)CCCNC(=O)[C@@]1(Cc2ccccc2I)c2ccccc2C(=O)N(C2CCCCC2)[C@H]1c1ccc(CO)cc1`, with 0.201 (inactive). For `COc1ccc(C#Cc2ccc3c(c2)[C@]2(C(=O)N3)[C@H](C(=O)O)[C@H]3C(=O)O[C@H](c4ccccc4)[C@H](c4ccccc4)N3[C@@H]2c2ccccc2OCCO)cc1`, the composite z-score is -3.86 (inactive). Then `COCCOC(=O)N1C(=O)[C@@]2(c3cc(C#CC4(O)CCCCCC4)ccc31)[C@H](c1ccc(O)cc1)N1[C@H](c3ccccc3)[C@H](c3ccccc3)OC(=O)[C@H]1[C@@H]2C(=O)N1CCCCCCC1`, with -1.45 (inactive); and `[N-]=[N+]=Nc1ccccc1[C@@H]1OC(c2ccc(OCCCO)cc2)=N[C@]1(Cc1ccccc1)C(=O)NCCN1CCOCC1`, with 0.417 (inactive); and `CCCCC(O)C1C=CC2C(=O)N(c3ccccc3)C(=O)C2N1Nc1ccccc1` (stereo not drawn), with 0.477 (inactive).

Consider `CC=CC(O)C1C=CC2C(=O)NC(=O)C2N1Nc1ccc(Cl)cc1Cl` (stereo not drawn), for which the composite z-score is 0.733 (inactive).

As to `COC(=O)[C@H](Cc1ccccc1)N1CC2=CCCC=C[C@@H]2[C@H]1[C@H](O)Cc1ccccc1`, the composite z-score was -0.313 (inactive). Regarding `Cc1ccc(S[C@]2(C(=O)NC(C)C)CC(=O)N(C3CCCCC3)[C@@H]2c2ccc(CO)cc2I)cc1`, the composite z-score is 0.62 (inactive).

Turning to `CCCNC(=O)[C@@]1(c2ccc([N+](=O)[O-])cc2)CC(=O)N(C(C)C)[C@@H]1c1ccc(CO)cc1`, the composite z-score was 0.0058 (inactive). Take `COC(=O)[C@@]1(Cc2ccc(OC)cc2)[C@H]2c3cc(C(=O)N(C)C)[nH]c3C[C@H]2CN1C(=O)c1ccccc1`: the composite z-score is -0.309 (inactive).

Consider `O=C1N(CCS(=O)(=O)c2ccccc2)c2ccccc2C[C@]12N=C(c1ccc(OCCCO)cc1)O[C@@H]2c1ccccc1`, for which the composite z-score is -2.58 (inactive). Then `CC1=C([C@H](O)CCc2ccccc2)[C@H](CO)n2c(=O)n(-c3ccccc3)c(=O)n2C1`, with -1.34 (inactive).

Consider `O=C1O[C@H](Cc2ccccc2)[C@@H]2[C@H]3C=CCCC=C3CN2[C@H]1Cc1ccc(O)cc1`, for which the composite z-score is -0.259 (inactive). Then `CN(C)c1ccc(C(O)C2C=CC3C(=O)N(Cc4ccccc4)C(=O)C3N2n2cnnc2)cc1` (stereo not drawn), with -0.536 (inactive); and `COC(=O)[C@@]1(Cc2ccc(F)cc2)[C@H]2c3cc(C(=O)N(C)C)n(CCc4ccc(O)c(O)c4)c3C[C@H]2CN1C(=O)c1ccccc1`, with -0.137 (inactive); and `CCCC[C@H]1C[C@@H]1[C@@H]1N(C(C)=O)[C@H](c2cccc(OC)c2)CC12CC2`, with 0.348 (inactive). For `CC(=O)OCC1C2CC[C@H]3C(OCc4ccc(F)cc4C(F)(F)F)OC[C@]4(C)[C@H]3C2=C(CN4C(=O)OC(C)(C)C)[C@H](C)C1COC(C)=O` (stereo partly drawn), the composite z-score is 0.182 (inactive). For `COc1ccccc1CN1C(=O)c2ccccc2[C@](Cc2ccccc2I)(C(=O)NCC(C)C)[C@@H]1c1ccc(CO)cc1`, the composite z-score is 0.133 (inactive).

As for `C[N+](C)(C)CCCC[C@@H]1NC(=O)[C@@H]2C[C@H](C(=O)NCc3ccc(F)cc3)[C@H](c3ccc(O)cc3)N2C1=O`, the composite z-score is 0.0528 (inactive).

Take `CN1C(=O)C2C(C1=O)C1C=C(CCCO)C2C(C2CC2)N1Cc1cccc(OC(F)(F)F)c1` (stereo not drawn): the composite z-score is -1.75 (inactive). For the compound `COC(=O)[C@@]1(Cc2ccccc2)[C@H]2c3cc(C(=O)N(C)C)n(Cc4ccc(S(C)(=O)=O)cc4)c3C[C@H]2CN1C(=O)c1ccccc1`, the composite z-score is -0.316 (inactive).

For the compound `O=C1c2ccccc2[C@@]2(Cc3ccccc3N(Cc3ccccc3)C2=O)[C@H](c2ccc(CO)cc2)N1Cc1ccccc1Cl`, the composite z-score was -3.2 (inactive).

Turning to `O=C1C[C@@](C(=O)NCc2ccccc2)(c2ccc([N+](=O)[O-])cc2)[C@@H](c2ccc(CO)cc2)N1C1CCCCC1`, the composite z-score is -1.58 (inactive).

Values taken from PubChem BioAssay.
